# Test results from PubChem BioAssay AID652283 (National Center for Advancing Translational Sciences (NCATS), 2013).
# “And” between values parts separate entries of the source, which are not always exact repeats. Equal entries are not always repeated. Results filed as inconclusive are left out. A structure can be active in one record and inactive in another. A number with no mark means an inactive call. The source made the active and inactive calls. Calls come from the whole dose curve; as a rule, active = well fitted inhibition curve with a large enough effect; inconclusive = small, poorly fitted or top-dose-only effect; inactive = no such curve, though single readings can be large or run the other way.
# Assay: qHTS Assay for Lipid Storage Modulators: COS7 Assay against Probe and Analogs
# Conditions: COS7 lipid droplet area, BODIPY imaging, 18 h; cells loaded with 400 µM oleic acid
# Source text: Storing lipids as a reservoir for energy or the anabolism of elementary metabolites is a common feature of probably all cells and is conserved from bacteria to humans. The universal cellular lipid storage organelle is the so-called lipid storage droplet (LD). Although ubiquitous, LDs share a simple structure composed of a hydrophobic core that harbors the storage lipids, which is shielded by a droplet-specific phospholipid monolayer to which proteins are attached. The current model of LD biogenesis involves an incorporation of the lipid core into the membrane leaflets of the endoplasmic reticulum (ER) followed by a subsequent budding-like maturation of a LD, which ultimately pinches off. Once released, LD volume can increase by localized lipogenesis or fusion of existing droplets. Storage lipids are re-mobilized enzymatically by lipase activity. Lipase regulation in the adipocyte is heavily studied and involves multiple components including catecholamine signaling, the LD-associated proteins Perilipin and comparative gene identification-58 (CGI-58) and at least two lipases named hormone sensitive lipase (HSL) and adipocyte triglyceride lipase (ATGL). LD regulation outside of the adipocyte is poorly understood and only few components are known. However, there is an urgent need to learn more about ectopic fat depots as mislocalized storage of lipids, for example in the liver or muscle, is an eminent health problem associated with insulin resistance or the metabolic syndrome. We developed a laser-scanning cytometer assay to enable 1,536-well screening and combined the results of the small molecules screen with an RNAi database based on lipid storage. In this assay we tested analogs of the probe against a mammalian cell line (COS7), to see if these small molecules could disrupt lipid storage. NIH Molecular Libraries Probe Production Centers Network [MLPCN] NIH Chemical Genomics Center [NCGC] MLPCN Grant: MH085686 Assay Submitter (PI): Mathias Beller, Max-Planck-Institut fur Biophysikalische Chemie
# COS7 cells were obtained from ATCC (CRL-1651), 5500 cells/well were dispensed into Corning 96 well imaging plate (catalog # 3340), and cultured in 100 uL of 1:1 DMEM medium (PAA) contain 10% fetal bovine serum (FBS) for 24 hours at 37 degrees C, 95% humidity, and 5% CO2. The medium was exchanged for compound treatment. Compound treatment occurred in 150 microL serum reduced medium (5% FBS) and 0.2% DMSO in presence of 400 microM oleic acid for 17-18 h. Cells were then fixed (3.7 % formaldehyde in PBS, 5 min), permeabilized (0.1% Triton X100, 5 min) and washed three times with PBS. Lipid droplets (1:2000 BODIPY 493/503) and nuclei (1:1000 Hoechst 33342) were stained for 1h. Imaging was performed in a Zeiss Axiovert automatic microscope. Number of lipid droplet accumulated in […] cells were analyzed using visual examination of the microscopic images and additional quantification by image segmentation using Cell Profiler.
Compound,max response,Potency
CCNC(=O)C1CCN(C(=O)C(C)(C)NC(=O)Nc2ccccc2Cl)CC1,-3.83%,–
O=C(NC1CCCc2c1cnn2-c1ccc(F)cc1F)C1CCCCC1 (stereo not given),3.71%,–
O=C(NC1CCCc2c1cnn2-c1ccc(F)cc1F)c1ccc(C(=O)c2ccccc2)cc1 (stereo not given),18.1%,–
COc1cc(C)c(Sc2cnc(NC(=O)c3ccc(CNC(C)C(C)(C)C)cc3)s2)cc1C(=O)N1CCN(C(C)=O)CC1 (stereo not given),-8.98%,–
CCOC(=O)C1CCN(C(=O)C(C)(C)NC(=O)Nc2cccc(OC)c2)CC1,–,16.6 µM (active)
CCOC(=O)C1CCN(C(=O)CNC(=O)Nc2ccccc2Cl)CC1,11.1%,–
Cc1cc2c(cc1C1(c3ccc(C(=O)O)cc3)CC1)C(C)(C)CCC2(C)C,-1.19%,–
O=C(Nc1cccc2nn(-c3ccc(F)cc3)cc12)c1ccccn1,9.12%,–
CCOC(=O)C1CCN(C(=O)C(C)(C)NC(=O)Nc2ccc([N+](=O)[O-])cc2)CC1,8.04%,–
CCN(CC)C(=O)C1CCN(C(=O)C(C)(C)NC(=O)Nc2ccccc2Cl)CC1,-9.22%,–
O=C(NC1CCCc2c1cnn2-c1cccc(O)c1)c1ccccn1 (stereo not given),–,4.18 µM (active)
CCOc1ccc(CCNC(=O)c2cccs2)cc1OCC,-20.6%,–
CCOc1ccc(C(C)CNC(=O)c2cc3sccc3n2Cc2ccccc2)cc1OCC (stereo not given),–,11.8 µM (active)
CC1(C)CCC(c2ccc(Cl)cc2)=C(CN2CCN(c3ccc(C(=O)NS(=O)(=O)c4ccc(N[C@H](CCN5CCOCC5)CSc5ccccc5)c(S(=O)(=O)C(F)(F)F)c4)cc3)CC2)C1,–,3.72 µM (active)
CCOc1ccc(CCNC(=O)C2(c3ccccc3)CC2)cc1OCC,2.24%,–
O=C(NCCc1ccc(O)c(O)c1)c1cc2sccc2n1Cc1ccccc1,20.9%,–
CC(C)(C)OC(=O)NC1CCCc2c1cnn2-c1ccc(F)cc1F (stereo not given),3.11%,–
O=C(NC1CCCc2c1cnn2-c1ccc(F)cc1F)C1CCCCN1 (stereo not given),-10.9%,–
O=C(O)CCc1ccc(NCc2cccc(Oc3ccccc3)c2)cc1,-0.35%,–
CCOc1ccc(CCNC(=O)C2COc3ccccc3O2)cc1OCC (stereo not given),–,18.7 µM (active)

Compound,max response,Potency
CCOC(=O)C1CCN(C(=O)C2(NC(=O)Nc3ccccc3Cl)CCCCC2)CC1,-103%,–
O=C(NC1CCCc2c1cnn2-c1ccc(F)cc1F)c1ccccn1 (stereo not given),16%,16.6 µM (active) and 14.8 µM (active)
CCOC(=O)C1CCN(C(=O)C(C)(C)NC(=O)Nc2cccc(C(=O)OC)c2)CC1,9.87%,–
CCn1c(C(=O)NCc2ccc(OC)c(OC)c2)cc2sccc21,0.0567%,–
CCn1c(C(=O)NCCc2ccc(OC)c(OC)c2)cc2sccc21,3.82%,–
CCOC(=O)C1CCN(C(=O)C(C)(C)NC(=O)Nc2ccc(Cl)cc2Cl)CC1,–,6.62 µM (active)
CCOc1cc(CCNC(=O)c2cc3sccc3n2Cc2ccccc2)cc(F)c1OCC,–,2.35 µM (active)
CCOc1ccc(CCNC(=O)c2cc3sccc3n2Cc2ccccc2)c(F)c1OCC,–,16.6 µM (active)
CCOc1ccc(CCNC(=O)c2cc3sccc3n2Cc2ccc(-n3cncn3)cc2)cc1OCC,–,5.9 µM (active)
CCOc1ccc(CCNC(=O)c2ccccn2)cc1OCC,1.41%,–
CCOC(=O)C1CCN(C(=O)C(C)(C)NC(=O)Nc2ccc(Oc3ccccc3)cc2)CC1,–,6.62 µM (active)
CCOC(=O)C1CCN(C(=O)C(C)(C)NC(=O)Nc2ccc(-c3ccccc3)cc2)CC1,–,10.5 µM (active)
CCOC(=O)C1CCN(C(=O)C(C)(C)NC(=O)Nc2ccc(CN3CCOCC3)cc2)CC1,-3.75%,–
O=C(O)c1cccc(-c2noc(-c3ccccc3F)n2)c1,-6.12%,–
CCOc1ccc(CCNC(=O)Cc2ccccc2)cc1OCC,-10.6%,–
O=C(Cc1ccccc1)NC1CCCc2c1cnn2-c1ccc(F)cc1F (stereo not given),1.55%,–
CC(C)(NC(=O)Nc1ccccc1Cl)C(=O)N1CCC(C(=O)O)CC1,21.7%,–
CCOc1cc(F)c(CCNC(=O)c2cc3sccc3n2Cc2ccccc2)cc1OCC,-106%,–
CCOC(=O)C1CCN(C(=O)C(C)(C)NC(=O)Nc2ccc(N)cc2)CC1,-5.67%,–
